These results are taken from PubChem BioAssay (Tox21).

Structures are written as SMILES. “And” between values parts separate entries of the source, which are not always exact repeats. Equal entries are not always repeated. The source made the active and inactive calls. Unless noted, calls follow the shape of the dose curve; as a rule, active = well fitted curve in the direction sought with a large enough effect in the repeat runs; inconclusive = weak or mixed curves; inactive = no such curve, though single readings can be large; an effect the other way counts as inactive or inconclusive.

The nature of assay [1]: qHTS assay to identify small molecule antagonists of the thyroid receptor (TR) signaling pathway - cell viability counter screen (AID 743064). Also: nearly all actives have a fitted effect of over 50% in size. Also: potency is read from the fitted curve at half-maximal effect. An outline of the steps: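 GH3.TRE-Luc cells, 4 h pre-plating; cpd + T3 1 nM final; 37 °C 23.5 h; CellTiter-Fluor 30 min; fluorescence read.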
For orientation: qHTS replaces the single test concentration by a dilution series.

Assay [2] is described as follows: qHTS assay to identify small molecule antagonists of the thyroid receptor (TR) signaling pathway (AID 743065). Also: nearly all actives have a fitted effect of over 55% in size. Also: potency is read from the fitted curve at half-maximal effect. The method in brief: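 GH3.TRE-Luc rat pituitary cells carrying two TR response elements driving luciferase were plated for 4 h, given compound plus 1 nM T3 (final), and incubated 23.5 h at 37 C. ONE-Glo luminescence measured reporter inhibition; CellTiter-Fluor fluorescence tracked cytotoxicity.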

The test system of assay [3] is thyroid hormone receptor (rat, GH3 cells). The experiment in a line: qHTS assay to identify small molecule agonists of the thyroid receptor (TR) signaling pathway (AID 743066; calls by dose curve).
Assay [4] is described as follows: qHTS assay to identify small molecule antagonists of the estrogen receptor alpha (ER-alpha) signaling pathway - cell viability counter screen (AID 743074; calls by dose curve; also: nearly all actives have a fitted effect of over 45% in size; also: potency is read from the fitted curve at half-maximal effect).
A short description of assay [5]: qHTS assay to identify small molecule antagonists of the estrogen receptor alpha (ER-alpha) signaling pathway using the BG1 cell line - cell viability counter screen (AID 743081).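 Also: compound given together with 17beta-estradiol as the ER stimulus; nearly all actives have a fitted effect of over 45% in size.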 Also: potency is read from the fitted curve at half-maximal effect.
The next assay addresses Aromatase (Homo sapiens) (UniProt P11511). The experiment in a line: qHTS assay to identify aromatase inhibitors (AID 743083). Also: nearly all actives have a fitted effect of over 55% in size. Also: potency is read from the fitted curve at half-maximal effect.
Assay [6] addresses Estrogen receptor (Homo sapiens) (UniProt P03372). The experiment in a line: qHTS assay to identify small molecule agonists of the estrogen receptor alpha (ER-alpha) signaling pathway (AID 743075; calls by dose curve; also: potency is read from the fitted curve at half-maximal effect).
A short description of assay [7]: qHTS assay to identify small molecule antagonists of the estrogen receptor alpha (ER-alpha) signaling pathway using the BG1 cell line (AID 743080; calls by dose curve; also: nearly all actives have a fitted effect of over 25% in size; also: potency is read from the fitted curve at half-maximal effect). The settings on record: BG1Luc4E2 ERE-luciferase antagonist mode, luminescence; activity change, negative = inhibition: at 70.3 µM (top of the series). An outline of the steps:
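Antagonist mode: compounds in DMSO were pinned onto BG1-Luc-4E2 cells alongside 17beta-estradiol agonist, incubated 21.5 h, and ERE-driven luciferase measured with ONE-Glo. Cytotoxicity was multiplexed using CellTiter-Fluor fluorescence.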

Assay [8] addresses Estrogen receptor (Homo sapiens) (UniProt P03372). The experiment in a line: qHTS assay to identify small molecule agonists of the estrogen receptor alpha (ER-alpha) signaling pathway using the BG1 cell line (AID 743079). Also: nearly all actives have a fitted effect of over 20% in size. Also: potency is read from the fitted curve at half-maximal effect. The settings on record: BG1Luc4E2 cells, ERE-luciferase agonist, 22 h; activation: at 70.3 µM (top of the series).
The target is the same in assay [9]. Kind of assay: qHTS assay to identify small molecule antagonists of the estrogen receptor alpha (ER-alpha) signaling pathway (AID 743069; active = well fitted curve in the direction sought with a large enough effect in the signal ratio in the repeat runs, not every such curve was filed as active; inconclusive = weak or mixed curves, or effect the other way; inactive = no such curve, though single readings can be large or run the other way; the % refers to the signal ratio; also: potency is read from the fitted curve at half-maximal effect). An outline of the steps: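 Screening used a UAS-driven beta-lactamase reporter integrated into HEK293 cells expressing ER-alpha, stimulated with 17beta-estradiol alongside test compounds over 18 hr at 37C; signal came from LiveBLAzer B/G FRET fluorescence.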

Sequence of Aromatase (Homo sapiens) (P11511 whole entry, looked up): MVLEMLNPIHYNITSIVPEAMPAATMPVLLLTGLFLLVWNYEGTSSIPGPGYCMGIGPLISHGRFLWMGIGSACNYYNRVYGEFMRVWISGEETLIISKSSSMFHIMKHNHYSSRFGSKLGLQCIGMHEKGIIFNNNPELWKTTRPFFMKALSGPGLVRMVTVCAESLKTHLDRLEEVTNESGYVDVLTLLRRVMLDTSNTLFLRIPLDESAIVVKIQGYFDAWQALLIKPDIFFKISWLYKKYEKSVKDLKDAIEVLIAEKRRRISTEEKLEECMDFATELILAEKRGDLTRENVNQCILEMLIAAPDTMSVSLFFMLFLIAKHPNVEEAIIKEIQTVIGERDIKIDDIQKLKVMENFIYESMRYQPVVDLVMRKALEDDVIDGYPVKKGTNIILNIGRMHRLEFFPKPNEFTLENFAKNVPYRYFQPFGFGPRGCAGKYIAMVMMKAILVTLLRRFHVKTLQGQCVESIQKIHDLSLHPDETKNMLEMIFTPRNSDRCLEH
Sequence of Estrogen receptor (Homo sapiens) (P03372 whole entry, looked up): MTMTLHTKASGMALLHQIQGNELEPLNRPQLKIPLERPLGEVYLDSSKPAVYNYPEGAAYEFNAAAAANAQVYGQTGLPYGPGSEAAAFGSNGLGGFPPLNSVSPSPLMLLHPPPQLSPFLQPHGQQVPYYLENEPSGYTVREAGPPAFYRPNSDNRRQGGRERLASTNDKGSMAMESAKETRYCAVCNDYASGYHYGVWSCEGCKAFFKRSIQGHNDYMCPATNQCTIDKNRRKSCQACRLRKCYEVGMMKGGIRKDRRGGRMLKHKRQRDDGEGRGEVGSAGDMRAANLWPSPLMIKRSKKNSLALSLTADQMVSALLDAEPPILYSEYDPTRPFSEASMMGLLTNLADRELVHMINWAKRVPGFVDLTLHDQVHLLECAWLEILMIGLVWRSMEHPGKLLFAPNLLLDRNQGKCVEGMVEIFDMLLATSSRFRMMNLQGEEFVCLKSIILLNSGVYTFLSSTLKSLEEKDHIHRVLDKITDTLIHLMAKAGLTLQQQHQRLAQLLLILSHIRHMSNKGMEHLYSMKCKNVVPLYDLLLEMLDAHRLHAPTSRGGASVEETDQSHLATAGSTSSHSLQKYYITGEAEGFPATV

As to `N[C@@H](CSSC[C@H](N)C(=O)O)C(=O)O`, the Potency result (in assay [1]; in assay [2]; in [3]; in assay [4]; in assay [5]; with Aromatase (Homo sapiens)) was “inactive” in each case.
Consider `Cc1cc(Nc2ccc(O)cc2)ccc1N`, for which the Potency is 12.1 µM (active) in assay [1], 7.66 µM (active) in assay [2], 54.2 µM (active) in assay [5] and 27.2 µM (active) with Aromatase (Homo sapiens). Moreover, the Potency entry in assay [3] and in [4] was “inactive” throughout.
Regarding `COC(=O)NCCC[Si](OC)(OC)OC`, the Potency result (in assay [1]; in assay [2]; in assay [3]; in assay [4]; in assay [5]; with Aromatase (Homo sapiens)) was “inactive” each time.
As to `C/C=C/C=N/NC(=O)c1ccncc1`, the Potency result (in assay [1]; in assay [2]; in assay [3]; in assay [4]; in assay [5]; in the assay with Aromatase (Homo sapiens)) was “inactive” in each case.
Consider `SCCCCCCCCS`, for which the Potency result (in assay [1]; in assay [2]; in [3]; in assay [4]; in [5]; with Aromatase (Homo sapiens)) was “inactive” in each case.
For `CCCCCCCCCCCCCC[n+]1ccccc1`, the Potency was 6.86 µM (active) in assay [1]; 2.43 µM (active) in assay [2]; 24.5 µM (active) in assay [4]; 4.86 µM (active) in assay [7]; 6.11 µM (active) with Aromatase (Homo sapiens). Further, the Potency entry in assay [3] and in assay [6] was “inactive” throughout.
`O=C(O)CCCCCCC(=O)O`: the Potency entry (in [1]; in [2]; in assay [3]; in [4]; in assay [5]; in the assay with Aromatase (Homo sapiens)) was “inactive” in each case.
For `Nc1ncnc2c1ncn2[C@@H]1O[C@H](COP(=O)(O)O)[C@@H](O)[C@H]1O`, the Potency result (in assay [1]; in assay [2]; in assay [3]; in assay [5]; with Aromatase (Homo sapiens)) was “inactive” in each case. In addition, in [4], the Potency is 21.3 µM (active).
Turning to `CC(=O)Nc1ccc(O)cc1`, the Potency result (in assay [1]; in [2]; in [3]; in [4]; in assay [5]; with Aromatase (Homo sapiens)) was “inactive” in each case.
Turning to `CCCCCCCCCCCCCOP(=O)(O)O`, the Potency entry in assay [1], in [2], in [3], in assay [4], in assay [6] and in [8] was “inactive” in each case. The Potency entry in [7] and in assay [5] was “inactive” each time.
In the case of `CCCCCCOc1cc(C)c(O)c(C)c1C`, the Potency in [1] is 49.2 µM (active); in assay [2], 55.1 µM (active); with Aromatase (Homo sapiens), 43.8 µM (active). In addition, the Potency entry in [3], in assay [4], in [6], in assay [8] and in assay [5] was “inactive” in each case.
As for `CCN1CCN(c2cc(-c3ccc(F)cc3)c3c(n2)CCCCCC3)CC1`, the results for the Potency in assay [1] and in [2] were 13.3 µM (active) and 18.8 µM (active), respectively. Moreover, the Potency result (in assay [3]; in [4]; with Aromatase (Homo sapiens)) was “inactive” in each case.
`O=C(Nc1ccc(Cl)c(Cl)c1)c1cc(Cl)cc(Cl)c1O`: the Potency is 4.86 µM (active) in assay [1]; 2.17 µM (active) in assay [2]; 2.45 µM (active) in assay [4]; 436 nM [inconclusive] (active) in assay [6]; 4.86 µM (active) in [7]; 6.11 µM (active) with Aromatase (Homo sapiens). For the same molecule, the Potency entry in assay [3] and in assay [5] was “inactive” throughout.
As to `C=CC(=O)OCC(O)COc1ccccc1` (stereo not drawn), the Potency in [1] is 54.5 µM (active); in assay [2], 48.6 µM (active); with Aromatase (Homo sapiens) it was 68.6 µM (active). The Potency entry in [3], in assay [4], in [6], in [8] and in assay [5] was “inactive” each time.
Take `O=C(O)CC(=O)O`: the Potency result (in assay [1]; in assay [2]; in [3]; in [4]; in assay [5]; with Aromatase (Homo sapiens)) was “inactive” throughout.
Consider `CC1(C)C(=O)N(Br)C(=O)N1Br`, for which the Potency entry (in assay [1]; in [2]; in assay [3]; in [4]; in assay [5]; with Aromatase (Homo sapiens)) was “inactive” throughout.
For the molecule `C[C@@]12C(=O)OC(=O)[C@]1(C)C1CCC2O1`, the Potency in assay [1] was 2.27 µM (active); in [2], 2.02 µM (active); in assay [9], 4.06 µM [inconclusive] (active). The Potency result in assay [3] and in [6] was “inactive” throughout.
For the molecule `CCNc1nc(NC(C)CC)nc(OC)n1` (stereo not drawn), the Potency entry (in assay [1]; in assay [2]; in assay [3]; in assay [4]; in [5]; with Aromatase (Homo sapiens)) was “inactive” throughout.
As for `O=C(O)CCn1c2c(c3ccccc31)C[C@H](NS(=O)(=O)c1ccc(F)cc1)CC2`, the Potency entry (in assay [1]; in assay [2]; in [3]; in [4]; with Aromatase (Homo sapiens)) was “inactive” each time.
Turning to `CN(C)c1ccc(N=Nc2ccccc2C(=O)O)cc1`, the Potency in [1] is 15.4 µM (active); in assay [2] it was 9.69 µM (active); with Aromatase (Homo sapiens) it was 54.5 µM (active). The Potency result in assay [3], in assay [6] and in assay [7] was “inactive” throughout.
Regarding `c1ccc(Nc2cccc3ccccc23)cc1`, the Potency in assay [1] is 69.5 µM (active); in [2], 69.5 µM (active); in assay [6], 44.2 µM [inconclusive] (active) and 17.4 µM [activator] (active); in assay [8], 13.9 µM (active) and 9.69 µM (active); with Aromatase (Homo sapiens), 43.8 µM (active) and 61.1 µM (active). Besides, the Potency entry in [3], in [4], in assay [7] and in assay [5] was “inactive” each time.
Turning to `CCCCCCCCCCCCN(CCO)CCO`, the Potency in [1] is 17.2 µM (active); in assay [2] it was 15.3 µM (active); in assay [4], 48.8 µM (active); in assay [7], 68.3 µM (active); in the assay with Aromatase (Homo sapiens), 30.5 µM (active). The Potency entry in assay [3] and in [6] was “inactive” each time.
As for `Cc1cccc(Br)c1`, the Potency entry (in assay [1]; in [2]; in [3]; in assay [4]; in assay [5]; with Aromatase (Homo sapiens)) was “inactive” each time.
For `O=C1c2c(O)ccc(O)c2C(=O)c2c(NCCNCCO)ccc(NCCNCCO)c21`, the Potency in [1] was 0.569 µM (active); in assay [2] it was 0.507 µM (active); with Aromatase (Homo sapiens) it was 9.02 µM (active). In addition, the Potency result in assay [3], in assay [4] and in [5] was “inactive” each time.
Consider `C=CCCCCCCC=C`, for which the Potency entry (in assay [1]; in assay [2]; in assay [3]; in assay [4]; in assay [5]; with Aromatase (Homo sapiens)) was “inactive” throughout.
On to `CCCCCCOc1ccc(O)cc1`, for which the values for the Potency in assay [1], in [2] and in [8] were 12.2 µM (active), 6.86 µM (active) and 8.63 µM (active), respectively. Also, the Potency result in [3], in [6] and in assay [5] was “inactive” throughout.
For the molecule `CC1=C(/C=C/C(C)=C/C=C/C(C)=C/C(=O)Nc2ccc(O)cc2)C(C)(C)CCC1`, the Potency was 6.68 µM (active) and 8.85 µM (active) in assay [1]; 5.96 µM (active) and 7.89 µM (active) in assay [2]; 6.01 µM [inhibitor] (active) in assay [9]; 16.8 µM (active) and 62.7 µM (active) in assay [5]; 13.3 µM (active) and 28 µM (active) with Aromatase (Homo sapiens). Further, the Potency entry in assay [3] and in [6] was “inactive” throughout.
With `C=CC(=O)OCCOCC(CC)(COCCOC(=O)C=C)COCCOC(=O)C=C`, the Potency result in [1], in assay [2], in [3] and in assay [4] was “inactive” throughout. For the same molecule, in the assay with Aromatase (Homo sapiens), the Potency is 10.1 µM (active).
